# Shown are actives, neighbours in structure and some others; about 4% of the full set was active somewhere.
# TRPM1 prom inh – reduces MITF-dependent TRPM1 promoter luciferase signal | inhibition, % at 12.5 µM | actives 0.83% (n = 330,000) | SK-MEL-5 TRPM1 promoter luciferase, 24 h | AID 488899;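 active = mean inhibition across replicates of 60% or more, whatever share of single replicates reaches that level; inconclusive = some that reach 60%, reason not given; inactive = mean inhibition across replicates below 60%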
# esBAF inh – SWI/SNF esBAF complex inhibition; mouse ES cells, Bmi1-luciferase knock-in reporter, 24 h; 100% = twice the neutral-well signal; reporter increase, % at 12.5 µM; actives 2% (n = 350,000); AID 602393; in the data active = activation above about 40%; inconclusive = no clear call, values can overlap the other calls;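 also: 0% = median of the plate's neutral control wells and 100% = double that signal; a rise in the Bmi1 reporter signal indicates esBAF inhibition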
# PAX8 reporter – PAX8 transcriptional activity inhibition. actives 1.2% (n = 360,000). inhibition, % at 12.6 µM. AID 652154. RMG-I TPO-luciferase reporter, SteadyGlo, 24 h;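 active = mean replicate inhibition at least 60% with every replicate also reaching 60%; inconclusive = only one of the two criteria is met; inactive = mean below 60% and not all replicates reaching 60%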;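 also: luciferase light reporting Pax8 driven TPO promoter activity; plate controls were median of neutral control wells for no effect and mitoxantrone controls for full effect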
# EWS-Fli inh – EWS/Fli transcriptional activity inhibition; A673 NR0B1-luciferase reporter, viability-normalised; inhibition, % at 12.6 µM; actives 0.67% (n = 350,000); AID 651661;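 active = mean inhibition of at least 50% after viability correction, with every replicate also passing that limit; inconclusive = mean reaches 50% but only one of two replicates passes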;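 also: firefly luciferase signal divided by Alamar Blue viability fluorescence both relative to DMSO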
# Wnt act – activators of Wnt/beta-catenin signaling; Wnt/beta-catenin reporter cell assay, activator, plate reader; activation, % at 9.35 µM; actives 1.2% (n = 300,000); AID 743398; in the data active = activation above about 30%, passing the limit was not always enough; inconclusive = no clear call, values can overlap the other calls;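 also: 0% = neutral control wells and 100% = positive control wells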
# MITF TRPM1 HTS – activators of MITF-driven TRPM1 promoter activity in SK-MEL-5 cells. activation, % at 12.5 µM. SK-MEL-5 TRPM1-promoter luciferase, 24 h; % of positive control, neutral wells = 0. actives 0.75% (n = 300,000);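 active = mean activation of at least 80% with every replicate also reaching 80%; inconclusive = mean reaches 80% but some replicate falls short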;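 also: 0% = neutral control wells and 100% = parthenolide positive control wells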
# Starred values were filed as active, the others as inactive; ? = inconclusive; . = no result shown.
SMILES,TRPM1 prom inh,esBAF inh,PAX8 reporter,EWS-Fli inh,Wnt act,MITF TRPM1 HTS
C[C@@H]1CN([C@@H](C)CO)C(=O)c2cc(NS(=O)(=O)c3cn(C)cn3)ccc2O[C@@H](C)CCCCO[C@@H]1CN(C)Cc1ccc(C(F)(F)F)cc1,.,-6.3,.,-7.0,.,.
O=C(CCC1CCCC1)Nc1ccc(Br)cn1,-89.1,54.9*,.,.,.,?
COc1ccccc1C(=O)Nc1ccc2c(c1)C(=O)N(C)[C@H]1CC[C@@H](CC(=O)NCc3ccc(Cl)c(Cl)c3)O[C@H]1CO2,.,4.5,53.2,15.4,.,.
CC(=O)Nc1cccc(NC(=O)c2ccc(C)c([N+](=O)[O-])c2)c1,-19.9,15.7,-34.3,-5.6,57.6*,27.7
C[C@@H]1CCCCO[C@H](CN(C)Cc2ccccc2)[C@H](C)CN([C@@H](C)CO)C(=O)c2cc(NS(=O)(=O)c3ccc(F)cc3)ccc2O1,.,-7.1,48.5,-14.2,.,.
COc1ccc(NC(=O)c2ccccc2NC(=O)C2CCCCC2C(=O)O)cc1 (centres undefined),-21.3,50.6*,-105.7,-48.7,37.7*,.
CC(C)NC(=O)N(C)C[C@@H]1Oc2c(NC(=O)c3cnccn3)cccc2C(=O)N([C@@H](C)CO)C[C@H]1C,.,-2.4,-4.6,.,.,.
CC(C)C#Cc1ccc2c(c1)O[C@@H](CN(C)CC1CC1)[C@@H](C)CN([C@H](C)CO)S2(=O)=O,.,3.5,.,-13.7,.,.
Cc1ccc(C)c(OCc2cc(C(=O)N3CCN(C(=O)c4ccco4)CC3)no2)c1,-40.5,80.0*,-215.5,-124.5,16.8,33.6
CCOC(=O)C1CCCN(C(=O)c2ccc3oc(Cc4ccccc4)nc3c2)C1 (centres undefined),-73.1,69.9*,-174.0,-92.9,22.8,79.0
C[C@H]1CN([C@@H](C)CO)C(=O)Cc2cc(NC(=O)CCN3CCOCC3)ccc2O[C@@H]1CN(C)Cc1ccc(-c2ccccc2)cc1,.,-2.2,.,0.1,.,.
CC(C)CN1CCN(C(=O)COC(=O)c2ccc(S(C)(=O)=O)c([N+](=O)[O-])c2)CC1,.,10.5,112.1*,33.9,-3.7,.
O=C(Nc1cccnc1)c1ccccc1Oc1ccccc1,12.2,-3.0,.,.,.,-14.2
CCCCCCCCSc1nnc(/N=C/N(C)C)s1,0.5,.,16.2,12.2,-0.2,-1.0
Cc1ccc(S(=O)(=O)N(C)C[C@@H]2Oc3ccc(NC(=O)Cn4cnnn4)cc3C(=O)N([C@H](C)CO)C[C@@H]2C)cc1,.,-5.5,.,-9.6,.,.
CC(C)NC(=O)Nc1ccc2c(c1)C(=O)N([C@H](C)CO)C[C@@H](C)[C@@H](CN(C)Cc1ccc(C(F)(F)F)cc1)O2,.,-4.5,-1.7,3.1,.,.
O=C(Nc1cccc(F)c1)N1CC(=O)N2[C@H](C1)[C@H](c1ccc(Br)cc1)[C@@H]2CO,.,.,-6.5,25.7,.,.
CC(=O)COc1ccc2c(c1C)O/C(=C\c1ccco1)C2=O,-69.5,61.3*,-138.7,-53.9,5.9,64.4
COc1ccc(C(=O)OCc2cc(=O)n3c(C)csc3n2)cc1F,-102.9,72.7*,-94.8,-16.9,18.7,106.0*
C[C@@H]1CN([C@H](C)CO)C(=O)c2cc(NS(=O)(=O)c3ccc(F)cc3)ccc2O[C@@H](C)CCCCO[C@H]1CN(C)Cc1ccc(C(F)(F)F)cc1,.,-3.2,113.8*,65.2*,.,.
COc1cc(C(=O)Nc2nnc(SCC(=O)NCC3CCCO3)s2)cc(OC)c1OC (centres undefined),12.7,3.9,-5.9,1.7,3.5,-12.3
C[C@H](CO)N1C[C@H](C)[C@H](CN(C)C)Oc2cc(C3=CCCCC3)ccc2S1(=O)=O,.,.,.,4.6,.,.
c1csc(-c2nc3ccccc3[nH]2)c1,-36.1,45.9*,.,.,.,33.2
COc1ccc(S(=O)(=O)/N=C2\C=C(Nc3ccc(O)cc3)C(=O)c3ccccc32)cc1,99.0*,-68.1,107.7*,52.4*,0.3,-98.6
CC(=O)Nc1nc2ccc(-c3nc4ccccc4o3)cc2s1,-19.2,.,-91.7,.,79.5*,18.0
SMILES,TRPM1 prom inh,esBAF inh,PAX8 reporter,EWS-Fli inh,Wnt act,MITF TRPM1 HTS
C[C@H](CO)N1C[C@H](C)[C@@H](CN(C)Cc2ccccc2)OCCCC[C@H](C)Oc2ccc(NC(=O)C3CCCCC3)cc2C1=O,.,1.0,-3.3,8.8,.,.
O=C(Nc1ccc(-c2nc3cccnc3s2)cc1)C1CCCO1 (centres undefined),.,-70.2,0.2,66.0*,-12.2,.
Cc1ccc(SCc2cn3cc(Cl)ccc3n2)cc1,-64.0,.,-112.0,-69.4,34.9*,.
CC=Cc1ccc2n(c1=O)C[C@@H]1[C@@H](CO)[C@H](C(=O)Nc3ccc(-c4ccccc4)cc3)N(C(C)=O)[C@H]21 (mixture of isomers),.,3.8,-11.1,-1.3,.,.
Cc1cccc(NC(=S)N/N=C/c2cccc(O)c2)c1C,43.6,.,8.4,64.4*,-12.6,-43.2
Cc1ccc(NCCC(=O)c2ccccc2)cc1Cl,-17.7,59.6*,-26.4,-11.1,1.0,20.7
O=C(NC1CC1)c1cc2c(s1)-c1ccccc1OC2,-20.9,45.1*,-97.2,-74.7,11.2,20.4
CN(CC(=O)Nc1cccc(F)c1)C(=O)CCCNC(=O)c1ccc(Cl)cc1,-54.9,53.8*,-119.0,-72.2,19.8,56.9
CCOC(=O)c1cnc2c(c(C)nn2C)c1Oc1ccc(OC)cc1,.,-12.0,-45.1,5.0,49.2*,.
CO[C@H]1CN(C)C(=O)c2cc(NC(C)=O)ccc2OC[C@@H](C)N(C(=O)c2cnccn2)C[C@H]1C,.,-2.9,-14.8,11.2,.,.
C[C@H]1CN([C@@H](C)CO)C(=O)c2cc(Br)cnc2O[C@H]1CN(C)S(=O)(=O)c1ccc(F)cc1,.,-3.7,.,-17.2,.,.
COCCn1c(C)cc(C2=NNC(=Nc3ccccc3)SC2)c1C,-10.4,-12.0,.,.,.,16.6
COc1ccc(OC(=O)N2C/C(=C/c3ccccc3)C(=O)/C(=C\c3ccccc3)C2)cc1,86.0*,-13.0,11.0,48.0,-6.2,-85.2
C/C(=N\Nc1ccc(C(=O)O)cc1)c1ccc(Cl)s1,.,67.0*,-147.6,-20.6,?,.
CCCNC(=O)N1CC2(CN(C(=O)Cc3cccnc3)C2)c2c([nH]c3cc(OC)ccc23)[C@@H]1CO,.,.,-6.1,-2.3,.,.
C[C@H](CO)N1C[C@H](C)[C@@H](CN(C)Cc2ccc(Oc3ccccc3)cc2)Oc2ccc(NC(=O)Nc3ccc(C(F)(F)F)cc3)cc2CC1=O,.,-9.0,51.8,11.1,.,.
C#CCOCCOCCOCCNc1nc(N2CCN(C(=O)CCCCCCCCCCNC(=O)Cn3cc(CCCCCN)nn3)CC2)nc(N2CCN(C(=O)CCCCCCCCCCNC(=O)[C@H]([C@@H](C)CC)n3cc(CCCCCN)nn3)CC2)n1,96.5*,5.7,.,.,.,-95.8
C[C@H]1CN([C@@H](C)CO)C(=O)Cc2cc(NC(=O)Nc3ccc4c(c3)OCO4)ccc2O[C@H]1CN(C)S(=O)(=O)c1ccc(Cl)cc1,.,1.1,.,58.4*,.,.
COc1ccccc1C#Cc1ccc2c(c1)O[C@@H](CN(C)Cc1cccnc1)[C@H](C)CN([C@@H](C)CO)S2(=O)=O,.,9.5,68.1*,15.4,.,.
O=C(NCc1cccs1)c1ccc(N2CCCCC2)nc1,-68.3,81.3*,.,.,.,71.4
CCOC(=O)c1nnn(-c2ccc([N+](=O)[O-])cc2[N+](=O)[O-])c1C,77.2*,.,29.8,-0.5,4.5,-76.7
O=C(N/N=C/c1ccc(F)cc1)c1ccccc1,-42.4,.,-188.8,-96.5,33.9*,51.4
CN1C(=O)c2cc(NS(=O)(=O)c3ccc(Cl)cc3)ccc2OC[C@@H]2O[C@@H](CC(=O)N3CCc4ccccc4C3)CC[C@@H]21,.,14.8,37.6,16.6,.,.
CCC(=O)N(C)C[C@@H]1Oc2cc(C#CCN(C)C)ccc2S(=O)(=O)N([C@@H](C)CO)C[C@H]1C,.,-1.4,.,4.8,.,.
CC(NC(=O)c1ccc2ccccc2n1)c1ccc(Br)cc1 (centres undefined),8.5,1.6,14.9,7.3,-1.8,-4.7
Cc1ccc(NC(=O)c2ccccc2NC(=O)Cc2ccccc2)cc1,-8.3,.,7.4,.,35.3*,12.0
CC[C@@H](C)[C@H](C(CC(=O)N1CCCC1[C@@H](OC)[C@H](C)C(=O)N[C@H](Cc1ccccc1)c1nccs1)OC)N(C)C(=O)[C@H](NC(=O)[C@@H](C(C)C)N(C)C)C(C)C (some centres undefined),46.8,.,81.6*,29.7,-9.3,.
CN1CCN(C(=O)C[C@H]2CC[C@@H]3[C@H](COC[C@@H](O)CN3Cc3cccc(F)c3)O2)CC1,.,1.9,-2.9,-7.4,.,.

# Screening data from PubChem.
